Fluorescein autfl – qHTS Assay for Spectroscopic Profiling in Fluorescein Spectral Region. actives 0.91% (n = 59,000). max fluorescein-equivalent concentration, M. AID 593, 2007. Compound autofluorescence, 480/540 nm, fluorescein-equivalent; active compounds read high; in the data active = max fluorescein-equivalent concentration above about 10 nM; inconclusive = between about 1.1 nM and that limit
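Compounds were pin-transferred into 100 mM Tris buffer, pH 8.0, and incubated 15 min at room temperature. Fluorescence was read at 480 nm excitation/540 nm emission. Signals were normalized to an on-plate six-point fluorescein standard curve as dye-equivalent concentration.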
Resorufin autofl – qHTS Assay for Spectroscopic Profiling in Resorufin Spectral Region | Compound fluorescence, resorufin region 547/598 nm, buffer; active compounds read high | max dye-equivalent concentration, M | actives 0.04% (n = 59,000) | AID 588, 2007
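Read-out: intrinsic compound fluorescence at ex 547/em 598 nm after 15 min at RT in pH 8.0 Tris (100 mM). Values expressed as resorufin-equivalent concentration from per-plate standard series.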
A488 fluor – qHTS Assay for Spectroscopic Profiling in A488 Spectral Region | compound autofluorescence, A488 spectral region, dye equivalency; Compound Type: qHTS ECL - MLSMR | max dye equivalency, M | actives 0.1% (n = 59,000) | AID 591, 2007
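Autofluorescence read at ex 480/em 540 nm after 15 min RT in 100 mM Tris pH 8.0; compound signal normalized to A488 standard series on each plate, reported as dye-equivalent concentration at each test concentration.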
Rhodamine fluor – qHTS Assay for Spectroscopic Profiling in Rhodamine Spectral Region | Rhodamine-region fluorescence, 547/598 nm, Tris buffer; active compounds read high | max dye-equivalent concentration, M | actives 0.05% (n = 59,000); in the data active = max dye-equivalent concentration above about 11 nM; inconclusive = between about 1.1 nM and that limit
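Intensities are converted to rhodamine-equivalent concentration using a six-point rhodamine standard on each plate. Compounds sit 15 min at room temperature in 100 mM Tris buffer, pH 8.0; read uses the 547/598 nm excitation/emission pair.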
TexasRed autofl – qHTS Assay for Spectroscopic Profiling in Texas Red Spectral Region; Compound fluorescence, Texas Red channel, 547/618 nm; active compounds read high; max dye-equivalent concentration, M; actives 0.06% (n = 59,000); AID 587, 2007; in the data active = max dye-equivalent concentration above about 10 nM; inconclusive = between about 1.1 nM and that limit
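Spectral interference profiling: each compound concentration's relative fluorescence, read with a 547 nm excitation and 618 nm emission filter pair, was normalized to a per-plate Texas Red standard curve.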
An asterisk follows results filed as active; i = inactive; u = inconclusive. A selection: hits, their analogues and other compounds. The true share with any hit is near 0.9%. Unless noted, no rule for the calls is given here.

SMILES | Fluorescein autfl | Resorufin autofl | A488 fluor | Rhodamine fluor | TexasRed autofl
CNC(=O)[C@@H]1O[C@@H](n2cnc3c(N)ncnc32)[C@@H](O)[C@H]1O | u | i | i | i | u
CC1(C)CC(=O)C2=C(C1)N1CCCCC1CC2=O (stereo not given) | 1.54e-08M* | i | i | i | i
Cc1ccc(N2C(=O)c3cccc4c(N5CCN(C)CC5)ccc(c34)C2=O)c2cccnc12 | 2.58e-08M* | i | u | i | i
OCCN(CCO)c1nc(N2CCCCC2)c2nc(N(CCO)CCO)nc(N3CCCCC3)c2n1 | 6.68e-07M* | i | 2.93e-08M* | i | i
CCN1C(=O)c2cccc3c(S(=O)(=O)Nc4ncccc4C)ccc1c23 | u | i | i | i | i
C[C@H](O)C(=O)C1=Nc2c(nc(N)[nH]c2=O)NC1 | 4.02e-08M* | i | u | i | u
CCC1=C/C(=C/N(C)c2ccccc2)C(=O)S1 | 1.49e-08M* | i | i | i | i
O=C1C=CC2=C3c4cc(O)c(O)cc4C[C@@]3(O)COC2=C1O | u | i | i | i | u
C=CCN1CCc2c(cc(O)c(O)c2Br)[C@H](c2ccccc2)C1 | i | i | i | i | i
O=c1ccn([C@@H]2O[C@@H](COP(=O)(O)OP(=O)(O)O)[C@H](O)[C@@H]2O)c(=O)[nH]1 | u | i | i | i | i
O=C(CC1NC(=O)NC1=O)Nc1cccc2ccccc12 (stereo not given) | 4.28e-08M* | i | u | i | i
C=CCn1c(/N=C/c2ccc(N(C)C)cc2)nc2ccccc21 | 2.07e-08M* | i | i | i | i
Cn1c(=O)c(NCCO)c2c3c(cccc31)C(=O)c1ccccc1-2 | 2.51e-05M* | 5.24e-08M* | 1.25e-06M* | 8.48e-08M* | u
C[N+]1(CCC[N+]2(C)C[C@H]3[C@H](C2)[C@H]2C=C[C@@H]3CC2)CCOCC1 (stereo not given in full) | u | i | i | i | i
O=C1c2ccccc2-c2onc3ccc(NCc4ccco4)c1c23 | 1.21e-06M* | 1.71e-08M* | 5.37e-08M* | 1.99e-08M* | 1.78e-08M*
CCOC(=O)C1CCN(c2nc3ccccc3nc2C(C#N)C(=O)OC(C)C)CC1 (stereo not given) | 1.29e-08M* | i | i | i | i
CCOC(=O)C1CCN(c2nc3ccccc3nc2C(C#N)C(=O)OC(C)COC)CC1 (stereo not given) | u | i | i | i | i
O=c1nccc(NCc2ccco2)[nH]1 | u | i | i | i | u
CCOC(=O)C1CCCN(c2nc3ccccc3nc2C(C#N)C(=O)OC(C)C)C1 (stereo not given) | 2.27e-07M* | i | 1.35e-08M* | i | i
COc1cccc2c1C(=O)c1c(O)c3c(c(O)c1C2=O)C[C@](O)(C(=O)CO)C[C@H]3O[C@@H]1C[C@H](N)[C@H](O)[C@H](C)O1 | 3e-07M* | 7.18e-08M* | 1.3e-08M* | 9.8e-08M* | 9.46e-08M*
C=CCn1c(=S)[nH]c2ccc(Br)cc2c1=O | 1.95e-08M* | i | i | i | i
C=CCn1c(=S)[nH]c2nc3c(cc2c1=O)CCCC3 | i | i | i | i | i
CN(C)c1ccc(/C=N/n2ncc3ccccc32)cc1 | i | i | i | i | i
COc1ccccc1NC(=O)CC1Nc2ccccc2NC1=O (stereo not given) | i | i | i | i | i
COc1ccc(C(=O)[C@H]2[C@H]3[C@@H](C(=O)[C@@H]4OC[C@H]3O4)[C@H]3C=Cc4ccccc4N32)c(OC)c1 | i | i | i | i | i
CCOC(=O)[C@H](CCc1ccccc1)N[C@@H](C)C(=O)N1[C@H](C(=O)O)C[C@H]2CCC[C@@H]21 | 1.01e-08M* | i | i | i | i
O=C(O)CCCCCC[C@@H]1C(=O)NC(=O)N1CC[C@@H](O)C1CCCCC1 | i | i | i | i | i
CN(CCO)C(=O)c1cccc2c1-c1ccccc1C2=O | i | i | i | i | i

High-throughput results as filed in PubChem BioAssay.
